From PubChem
MARV entry inh: inhibitors of Marburg virus binding or cell entry; Marburg virus pseudotyped entry inhibition, cell reporter; Potency, µM (doses to about 37.8 µM), hits mostly inhibitors; hit rate 1.8% among 300,000; calls by dose curve; tested in HEK293 cells
Shiga toxin inh: Shiga toxin inhibition; inhibition, % at 38.7 µM; Vero cells, Shiga toxin protein synthesis inhibition reporter; hit rate 9.2% among 290,000; in the data active = inhibition mostly above about 28%, no sharp cut-off; inactive = mostly below about 43%
Lassa entry inh: inhibitors of Lassa virus binding or cell entry. Lassa virus pseudotype entry inhibition, cell reporter. Potency, µM (highest dose often 37.9 µM), usual class: inhibitors. hit rate 1.2% among 300,000. AID 540256; calls by dose curve; tested in HEK293 cells; also: nearly all actives have a fitted effect of over 50% in size
CHX counter: counter-screen hit for Shiga toxin inhibitors, cycloheximide. max response, %. cell reporter, cycloheximide protein synthesis inhibition counterscreen. AID 2314. hit rate 12% among 300,000; in the data active = max response mostly above about 13%, no sharp cut-off; inactive = mostly below about 14%; also: read at 38.3 µM for the half of the compounds with a filed dose
Pf growth 96h: inhibits malaria parasite growth, 96 h. P. falciparum luciferase reporter growth, 96 h. Potency, µM (doses to about 28.7 µM), actives largely listed as inhibitors. hit rate 6.9% among 320,000. AID 504834
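Luminescence readout: decreased luciferase signal marks inhibited growth of reporter-expressing P. falciparum in infected red cells (2% hematocrit, 0.05% parasitemia final), exposed to compound two generations (96 h, 37 C, 5% CO2).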
Pf growth 48h: inhibits P. falciparum growth in the first generation, 48 h | P. falciparum luciferase growth in erythrocytes, 48 h | Potency, µM (doses to about 28.7 µM), usual class: inhibitors | hit rate 5.9% among 310,000
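Parasite viability was followed by luminescence of a genomically integrated firefly luciferase. Cultures held 0.1% parasitemia at 2% hematocrit (final), incubated under 5% CO2 at 37 C.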
Large screens that a line does not name were inactive. A selection: hits, their analogues and other compounds. The true share with any hit is near 19%. Unless noted, calls follow the shape of the dose curve; as a rule, active = well fitted inhibition curve with a large enough effect; inconclusive = small, poorly fitted or top-dose-only effect, or another doubt; inactive = no such curve, though single readings can be large or run the other way.

Cc1ccc(C(=O)N2CC=C(c3ccccc3)CC2)s1	Lassa entry inh inconclusive, Pf growth 48h 10µM (no result: Shiga toxin inh, CHX counter)
Cc1nn2c(NCc3ccccn3)cc(C(C)(C)C)nc2c1-c1ccccc1	Pf growth 96h 2.9µM, Pf growth 48h 4.7µM (no result: MARV entry inh, Lassa entry inh)
CCc1ccc(CCC(=O)Nc2ccc(C(=O)O)cc2)o1	Pf growth 96h inconclusive (no result: MARV entry inh, Lassa entry inh)
COCCn1c(SC(C)C(=O)Nc2ccc3c(c2)OCCO3)nc2ccccc2c1=O (stereo not drawn)	Pf growth 96h 13µM, Pf growth 48h inconclusive
CC(NC(=O)c1noc2c1CCCC2)c1ccccc1 (stereo not drawn)	MARV entry inh inconclusive, Pf growth 96h inconclusive
OCCC1CN(Cc2ccccc2O)CCN1CCc1ccccc1 (stereo not drawn)	MARV entry inh inconclusive, Lassa entry inh inconclusive, Pf growth 48h 9.28µM
C=CCOc1ccc(/C(O)=C2/C(=O)C(=O)N(CCCn3ccnc3)C2c2ccco2)cc1 (stereo not drawn)	Shiga toxin inh 65, CHX counter 32 (no result: MARV entry inh, Lassa entry inh)
COC(=O)CCCCCCCCC(=O)Nc1nc2ccccc2s1	none
CC(C)Oc1cccc(C(=O)Nc2ccc(CN3CCOCC3)cc2)c1	CHX counter 16 (no result: Pf growth 96h)
CCn1c(SCC(=O)N2CCN(c3ccc(Cl)cc3)CC2)nc2ccccc2c1=O	Pf growth 96h inconclusive
O=C(CC1Nc2ccccc2NC1=O)c1ccccc1 (stereo not drawn)	CHX counter 31, Pf growth 96h inconclusive (no result: Lassa entry inh, Pf growth 48h)
Nc1nonc1-n1nnc(C(=O)N/N=C/c2cccc(Cl)c2)c1-c1cccs1	Pf growth 96h 2.3µM, Pf growth 48h 4.7µM
CCOc1ccccc1CN1CCC(Oc2ccc(C(=O)NCc3ccccn3)cc2)CC1	Pf growth 96h inconclusive, Pf growth 48h 10µM (no result: MARV entry inh, Lassa entry inh)
Cc1ccc(C(=O)Nc2ccccc2N2CCCC2)cc1	none (no result: Shiga toxin inh)
COc1ccc(Nc2nc(-c3sc(C)nc3C)cs2)cc1	CHX counter 13.0 (no result: MARV entry inh, Lassa entry inh)
O=C(CCCSc1nc2ccccc2[nH]1)Nc1nnc(-c2ccccc2)o1	Pf growth 96h inconclusive, Pf growth 48h inconclusive
COc1cc2c(cc1OC)CN(C(=O)c1cccs1)CC2	Pf growth 48h 0.66µM
CCN(c1ccccc1)S(=O)(=O)c1ccc(NCC2COc3ccccc3O2)nc1 (stereo not drawn)	MARV entry inh inconclusive, Lassa entry inh 16µM, Pf growth 96h inconclusive
COc1ccc(/C=N\Nc2ncc(F)c(N3CCOCC3)n2)cc1OC	MARV entry inh inconclusive, Shiga toxin inh 73.3, CHX counter 38.7, Pf growth 96h inconclusive, Pf growth 48h inconclusive
CCC(=O)Nc1c2c(nn1-c1cccc(Cl)c1)CS(=O)(=O)C2	none (no result: MARV entry inh, Lassa entry inh)
Cc1ccccc1Nc1c(-c2cccc(Cl)c2)nc2ncccn12	none (no result: Shiga toxin inh, CHX counter, Pf growth 96h, Pf growth 48h)
C/C(=N\NC(=O)CSc1nc(C)cc(C)n1)c1ccc2c(c1)OCCO2	Shiga toxin inh 84, CHX counter 38, Pf growth 96h inconclusive
Cc1c2cnn(CC(=O)NCc3ccc(Cl)cc3)c(=O)c2c(C)n1Cc1ccc(F)cc1	none (no result: Shiga toxin inh, CHX counter, Pf growth 96h, Pf growth 48h)
CCOC(=O)N/N=C/c1ccc(OCCSc2ccc(Cl)cc2)c(OC)c1	Lassa entry inh inconclusive, Pf growth 96h 2.08µM, Pf growth 48h 5.22µM
CCOc1ccc(CN2CCN(Cc3nc4c(s3)CCCC4)CC2CCO)cc1 (stereo not drawn)	Pf growth 48h inconclusive (no result: MARV entry inh, Lassa entry inh)
COc1ccc(-n2nc(C(=O)NCC(=O)N3CCN(c4ccc(F)cc4)CC3)c3ccccc3c2=O)c(OC)c1	Lassa entry inh inconclusive, CHX counter 16, Pf growth 48h inconclusive
Cc1cc2ncn(CCOc3ccccc3)c2cc1C	Shiga toxin inh 102, Lassa entry inh inconclusive, CHX counter 51
COc1ccc2c(c1OC)C(=O)N1c3cccc(Cl)c3C(=O)OC21 (stereo not drawn)	Pf growth 96h inconclusive
Cc1ccc(NS(=O)(=O)c2ccc(NC(=O)c3cccc(NC(=O)C(C)C)c3)cc2)cc1	MARV entry inh 13µM, Lassa entry inh inconclusive, Pf growth 96h 1.7µM
Cc1ccc(NC(=O)C2CCN(c3nn4cc(-c5ccc(C)cc5)nc4s3)CC2)cc1	none (no result: MARV entry inh, Shiga toxin inh, CHX counter, Pf growth 96h, Pf growth 48h)
Cc1cc(C)nc(Nc2nc(C)c3cc4c(cc3n2)OCO4)n1	none (no result: Pf growth 96h)
O=C(CN1CCCCCC1)Nc1ccc([N+](=O)[O-])cc1Cl	none
Cc1cccc(NC(=O)COC(=O)Cc2cccs2)c1C	none (no result: Shiga toxin inh, CHX counter)
COc1cccc(/C=C/C(=O)c2ccc(NS(=O)(=O)c3ccc(C)cc3)cc2)c1	MARV entry inh inconclusive, Lassa entry inh inconclusive, Pf growth 96h inconclusive
COc1cc(NC(=O)OCc2ccccc2)c2ncccc2c1	none (no result: Shiga toxin inh, CHX counter, Pf growth 96h, Pf growth 48h)
COc1cccc(NC(=O)CN(C)C(=O)c2ccc(NC(=O)CC3SC(N4CCCCC4)=NC3=O)cc2)c1 (stereo not drawn)	Pf growth 48h inconclusive (no result: Shiga toxin inh, CHX counter)
CCCC(=O)Nc1ccc(OCC(=O)OC)cc1	none (no result: Pf growth 96h)
CCOC(=O)c1ccc(N=c2ssnc2Cl)cc1	MARV entry inh inconclusive, Shiga toxin inh 53, Lassa entry inh inconclusive, CHX counter 23
O=C(CCN1CCN(c2ccccc2)CC1)N/N=C/c1ccc([N+](=O)[O-])o1	MARV entry inh inconclusive, Pf growth 96h 10µM, Pf growth 48h inconclusive
COc1cccc(-n2c(SC)nnc2-c2c[nH]c3ccccc23)c1	Pf growth 96h 4.7µM (no result: MARV entry inh, Lassa entry inh, Pf growth 48h)
Cc1cc[n+](C(C)C(=O)c2ccc(Cl)cc2)cc1 (stereo not drawn)	MARV entry inh inconclusive, Pf growth 48h inconclusive
CCCn1c(SCC(=O)Nc2ccc(Cl)cc2)n[nH]c1=O	Pf growth 96h inconclusive
COc1ccc(/C=N/Nc2cc(C)nc(N3CCOCC3)n2)cc1OC	Pf growth 96h inconclusive
O=C(Cn1cnc2c(nnn2Cc2ccccc2)c1=O)NCc1ccco1	none (no result: MARV entry inh, Lassa entry inh)
COc1ccc(C(=O)c2c[nH]c(C(=O)N=CN(C)C)c2)cc1	MARV entry inh inconclusive, Shiga toxin inh 42, CHX counter 20 (no result: Lassa entry inh)
CC1(C)CC2CC(C)(CN2C(=O)CN2C(=O)c3ccccc3C2=O)C1 (stereo not drawn)	none (no result: Pf growth 96h)
CCC1CCc2[nH]nc(C(=O)O)c2C1 (stereo not drawn)	none (no result: Pf growth 96h)
O=c1cc(-c2ccccc2F)oc2ccccc12	Shiga toxin inh 59, CHX counter 28
COc1ccc(OC)c(/C=N/N=C(\N)c2nonc2N)c1	Shiga toxin inh 59, CHX counter 38 (no result: MARV entry inh, Lassa entry inh)
CN(/C=C/C(=O)C(F)(F)F)Cc1ccccc1	none
Cc1nc(C)c(-c2csc(Nc3ccc(N)cc3)n2)s1	Shiga toxin inh 68.7, CHX counter 34.7 (no result: MARV entry inh, Lassa entry inh)
C(=N\n1cnnc1)/c1cccc(OCCOc2ccccc2)c1	MARV entry inh inconclusive, Shiga toxin inh 94, CHX counter 20
O=C(NNC(=S)Nc1ccccc1)c1ccncc1	none
O=C(NCc1ccccn1)c1n[nH]c2ccccc12	none
O=C(NC1CC2CCC1C2)c1ccc(CN2CCOCC2)cc1 (stereo not drawn)	Shiga toxin inh 117, CHX counter 34 (no result: Pf growth 96h)
Cc1cccc(/C=N/NC(=O)c2ccc(Br)cc2)c1	MARV entry inh inconclusive, Shiga toxin inh 70, Lassa entry inh inconclusive, CHX counter 34
CCOc1ccccc1-c1nc(-c2ccc(NC(=O)c3ccc(Br)o3)cc2)no1	MARV entry inh inconclusive, Lassa entry inh inconclusive, CHX counter 44.3, Pf growth 48h 2.94µM
